Test results: PMC7862700, “An all-to-all approach to the identification of sequence-specific readers for epigenetic DNA modifications on cytosine”

How the values were obtained:
Assay in all cases: DAPPL (digital affinity profiling via proximity ligation, sequencing); 10 mM Tris-HCl pH 7.5, 50 mM NaCl, 1 mM DTT, 4% glycerol, room temperature, 30 min; GST-TFs on glutathione beads, 16-mer random dsDNA library, 0.1% formaldehyde crosslink after washing; high values mean tight binding
Conditions in all cases: protein: recombinant; tags: N-terminal GST; dsDNA, one strand shown
FLI1 = target: T1, FLI1 (Homo sapiens, UniProt Q01543 1-452)
T1 sequence: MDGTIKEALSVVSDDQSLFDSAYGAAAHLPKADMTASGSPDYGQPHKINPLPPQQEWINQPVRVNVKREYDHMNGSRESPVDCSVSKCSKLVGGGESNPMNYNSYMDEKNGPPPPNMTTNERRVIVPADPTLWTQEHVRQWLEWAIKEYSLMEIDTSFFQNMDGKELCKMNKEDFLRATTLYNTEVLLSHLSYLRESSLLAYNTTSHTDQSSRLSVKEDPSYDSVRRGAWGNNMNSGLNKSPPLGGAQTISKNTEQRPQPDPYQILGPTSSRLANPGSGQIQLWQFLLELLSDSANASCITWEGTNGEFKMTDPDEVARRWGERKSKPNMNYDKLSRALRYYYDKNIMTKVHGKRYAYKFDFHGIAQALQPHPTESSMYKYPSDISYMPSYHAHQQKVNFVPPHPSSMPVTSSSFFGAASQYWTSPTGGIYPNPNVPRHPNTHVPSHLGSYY
Procedure, shortened: (§1)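 The binding signal reported is, for every hexamer, its read frequency for a factor over its read frequency for the tag-only sample. Reads came from pools of yeast-expressed, GST-fused human transcription factors on glutathione beads, barcoded with DNA and mixed with that sample, which were incubated with 200 nmole of a random double-stranded 16-mer DNA library in Tris/NaCl/DTT/glycerol buffer at room temperature for 30 min. After washing, the pools were crosslinked with 0.1% formaldehyde, proximity-ligated with BsaI/T4 ligase for 1 h at 37 °C, PCR-amplified and sequenced on an Illumina NextSeq500.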

ELK1 = target: T2, ELK1 (Homo sapiens, UniProt P19419 1-428)
T2 sequence: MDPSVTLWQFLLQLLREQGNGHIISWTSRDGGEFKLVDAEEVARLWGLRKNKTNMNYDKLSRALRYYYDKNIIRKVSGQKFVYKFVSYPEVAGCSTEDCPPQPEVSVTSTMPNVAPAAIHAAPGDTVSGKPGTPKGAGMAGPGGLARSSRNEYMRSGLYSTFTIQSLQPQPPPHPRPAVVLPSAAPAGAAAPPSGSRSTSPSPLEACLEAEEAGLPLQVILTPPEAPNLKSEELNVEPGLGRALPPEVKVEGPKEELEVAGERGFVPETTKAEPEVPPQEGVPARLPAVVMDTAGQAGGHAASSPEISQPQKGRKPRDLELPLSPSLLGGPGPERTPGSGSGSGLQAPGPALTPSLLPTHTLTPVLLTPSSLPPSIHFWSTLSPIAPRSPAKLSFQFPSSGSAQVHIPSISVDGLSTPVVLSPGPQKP
Procedure, shortened: as §1

GABPA = target: T3, GABPA (Homo sapiens, UniProt Q06546 1-454)
T3 sequence: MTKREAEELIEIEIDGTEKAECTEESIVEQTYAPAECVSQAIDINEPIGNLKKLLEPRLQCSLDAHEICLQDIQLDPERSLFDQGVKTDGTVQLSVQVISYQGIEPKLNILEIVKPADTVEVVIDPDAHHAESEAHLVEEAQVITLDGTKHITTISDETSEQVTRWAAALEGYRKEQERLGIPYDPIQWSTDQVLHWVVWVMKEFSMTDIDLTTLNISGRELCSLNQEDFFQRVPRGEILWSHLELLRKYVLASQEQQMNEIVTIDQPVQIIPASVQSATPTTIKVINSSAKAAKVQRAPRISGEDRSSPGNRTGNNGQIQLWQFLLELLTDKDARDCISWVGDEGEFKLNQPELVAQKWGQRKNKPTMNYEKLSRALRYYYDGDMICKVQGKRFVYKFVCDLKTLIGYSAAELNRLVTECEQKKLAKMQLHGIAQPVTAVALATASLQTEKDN
Procedure, shortened: as §1

ERG = target: T4, ERG (Homo sapiens, UniProt P11308 1-479)
T4 sequence: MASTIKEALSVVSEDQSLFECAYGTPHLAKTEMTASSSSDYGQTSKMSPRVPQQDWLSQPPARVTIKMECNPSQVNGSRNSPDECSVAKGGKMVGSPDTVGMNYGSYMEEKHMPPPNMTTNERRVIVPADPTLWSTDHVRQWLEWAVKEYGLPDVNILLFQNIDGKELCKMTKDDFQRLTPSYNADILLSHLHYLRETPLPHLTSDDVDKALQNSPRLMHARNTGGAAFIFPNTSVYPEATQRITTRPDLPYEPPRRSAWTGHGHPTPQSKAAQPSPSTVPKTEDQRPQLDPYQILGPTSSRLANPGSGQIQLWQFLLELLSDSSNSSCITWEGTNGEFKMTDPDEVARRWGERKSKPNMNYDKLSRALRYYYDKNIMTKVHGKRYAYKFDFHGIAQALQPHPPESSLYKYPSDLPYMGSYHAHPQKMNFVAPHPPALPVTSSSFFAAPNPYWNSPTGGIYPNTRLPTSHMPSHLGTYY
Procedure, shortened: as §1

ELF1 = ELF1 (Homo sapiens, UniProt P32519 1-619)
Procedure, shortened: as §1

EHF = target: T5, EHF (Homo sapiens, UniProt Q9NZC4 1-300)
T5 sequence: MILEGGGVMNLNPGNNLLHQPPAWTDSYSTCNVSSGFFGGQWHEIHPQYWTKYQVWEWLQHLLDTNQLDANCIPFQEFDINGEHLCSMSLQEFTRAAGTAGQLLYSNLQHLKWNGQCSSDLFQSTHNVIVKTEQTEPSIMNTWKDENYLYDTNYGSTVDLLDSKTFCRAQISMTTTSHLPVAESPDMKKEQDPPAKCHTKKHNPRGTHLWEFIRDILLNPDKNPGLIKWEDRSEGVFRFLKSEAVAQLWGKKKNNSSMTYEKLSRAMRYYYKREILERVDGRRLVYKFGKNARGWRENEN
Procedure, shortened: as §1

SPI1 = SPI1 (Homo sapiens, UniProt P17947 1-270)
Procedure, shortened: as §1

SPIB = SPIB (Homo sapiens, UniProt Q01892 1-262)
Procedure, shortened: as §1

ELK3 = target: T6, ELK3 (Homo sapiens, UniProt P41970 1-407)
T6 sequence: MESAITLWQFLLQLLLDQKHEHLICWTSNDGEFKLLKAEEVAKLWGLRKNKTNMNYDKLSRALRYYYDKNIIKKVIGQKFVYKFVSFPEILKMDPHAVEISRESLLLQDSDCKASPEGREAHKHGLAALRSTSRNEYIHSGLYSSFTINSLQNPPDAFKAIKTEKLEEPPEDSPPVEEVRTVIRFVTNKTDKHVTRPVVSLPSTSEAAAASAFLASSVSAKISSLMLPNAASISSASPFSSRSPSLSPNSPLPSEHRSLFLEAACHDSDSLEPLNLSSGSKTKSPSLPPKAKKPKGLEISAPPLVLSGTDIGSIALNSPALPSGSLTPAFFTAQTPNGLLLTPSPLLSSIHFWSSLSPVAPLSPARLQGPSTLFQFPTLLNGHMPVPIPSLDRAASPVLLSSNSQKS
Procedure, shortened: as §1

Chain of ELF1 (P32519 whole entry): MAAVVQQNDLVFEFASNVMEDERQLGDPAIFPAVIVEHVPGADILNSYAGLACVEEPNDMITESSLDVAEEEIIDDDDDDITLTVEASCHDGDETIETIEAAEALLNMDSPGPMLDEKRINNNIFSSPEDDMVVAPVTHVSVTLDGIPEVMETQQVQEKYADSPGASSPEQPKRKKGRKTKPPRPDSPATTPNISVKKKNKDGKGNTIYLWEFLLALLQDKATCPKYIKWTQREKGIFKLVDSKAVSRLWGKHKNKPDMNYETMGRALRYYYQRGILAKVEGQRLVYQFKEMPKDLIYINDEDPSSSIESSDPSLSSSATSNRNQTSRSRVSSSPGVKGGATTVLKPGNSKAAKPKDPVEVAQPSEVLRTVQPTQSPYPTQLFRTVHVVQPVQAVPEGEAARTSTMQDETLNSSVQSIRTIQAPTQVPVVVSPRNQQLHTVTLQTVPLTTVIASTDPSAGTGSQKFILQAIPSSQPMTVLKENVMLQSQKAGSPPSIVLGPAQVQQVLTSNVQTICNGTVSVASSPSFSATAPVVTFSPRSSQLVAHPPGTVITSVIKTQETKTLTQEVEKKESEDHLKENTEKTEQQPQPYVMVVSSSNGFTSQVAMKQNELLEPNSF
Chain of SPIB (Q01892 whole entry): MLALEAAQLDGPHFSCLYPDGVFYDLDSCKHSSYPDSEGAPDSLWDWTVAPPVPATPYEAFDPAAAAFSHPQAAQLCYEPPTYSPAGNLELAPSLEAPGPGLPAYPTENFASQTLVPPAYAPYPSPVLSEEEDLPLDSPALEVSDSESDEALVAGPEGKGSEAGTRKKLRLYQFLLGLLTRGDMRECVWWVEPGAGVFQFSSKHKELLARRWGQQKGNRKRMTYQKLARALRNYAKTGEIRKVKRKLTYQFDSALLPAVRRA

Sequence | binding signal (FLI1) | binding signal (ELK1) | binding signal (GABPA) | binding signal (ERG) | binding signal (ELF1) | binding signal (EHF) | binding signal (SPI1) | binding signal (SPIB) | binding signal (ELK3)
TAACTA | 1.36 fold enrichment (6-mer frequency, TF over GST control) | 1.29 fold enrichment (6-mer frequency, TF over GST control) | 1.46 fold enrichment (6-mer frequency, TF over GST control) | 1.42 fold enrichment (6-mer frequency, TF over GST control) | 1.32 fold enrichment (6-mer frequency, TF over GST control) | 1.27 fold enrichment (6-mer frequency, TF over GST control) | 1.3 fold enrichment (6-mer frequency, TF over GST control) | 1.35 fold enrichment (6-mer frequency, TF over GST control) | 1.32 fold enrichment (6-mer frequency, TF over GST control)
TCCATA | 1.33 fold enrichment (6-mer frequency, TF over GST control) | 1.3 fold enrichment (6-mer frequency, TF over GST control) | 1.18 fold enrichment (6-mer frequency, TF over GST control) | 1.25 fold enrichment (6-mer frequency, TF over GST control) | 1.23 fold enrichment (6-mer frequency, TF over GST control) | 1.24 fold enrichment (6-mer frequency, TF over GST control) | 1.18 fold enrichment (6-mer frequency, TF over GST control) | 1.21 fold enrichment (6-mer frequency, TF over GST control) | 1.35 fold enrichment (6-mer frequency, TF over GST control)
CTAATA | 1.21 fold enrichment (6-mer frequency, TF over GST control) | 1.15 fold enrichment (6-mer frequency, TF over GST control) | 1.13 fold enrichment (6-mer frequency, TF over GST control) | 1.17 fold enrichment (6-mer frequency, TF over GST control) | 1.19 fold enrichment (6-mer frequency, TF over GST control) | 1.25 fold enrichment (6-mer frequency, TF over GST control) | 1.24 fold enrichment (6-mer frequency, TF over GST control) | 1.17 fold enrichment (6-mer frequency, TF over GST control) | 1.06 fold enrichment (6-mer frequency, TF over GST control)
TCCACA | 1.3 fold enrichment (6-mer frequency, TF over GST control) | 1.27 fold enrichment (6-mer frequency, TF over GST control) | 1.26 fold enrichment (6-mer frequency, TF over GST control) | 1.19 fold enrichment (6-mer frequency, TF over GST control) | 1.23 fold enrichment (6-mer frequency, TF over GST control) | 1.25 fold enrichment (6-mer frequency, TF over GST control) | 1.28 fold enrichment (6-mer frequency, TF over GST control) | 1.14 fold enrichment (6-mer frequency, TF over GST control) | 1.35 fold enrichment (6-mer frequency, TF over GST control)
AAACAT | 1.53 fold enrichment (6-mer frequency, TF over GST control) | 1.4 fold enrichment (6-mer frequency, TF over GST control) | 1.49 fold enrichment (6-mer frequency, TF over GST control) | 1.37 fold enrichment (6-mer frequency, TF over GST control) | 1.5 fold enrichment (6-mer frequency, TF over GST control) | 1.43 fold enrichment (6-mer frequency, TF over GST control) | 1.36 fold enrichment (6-mer frequency, TF over GST control) | 1.48 fold enrichment (6-mer frequency, TF over GST control) | 1.46 fold enrichment (6-mer frequency, TF over GST control)
ACACTT | 1.63 fold enrichment (6-mer frequency, TF over GST control) | 1.7 fold enrichment (6-mer frequency, TF over GST control) | 1.53 fold enrichment (6-mer frequency, TF over GST control) | 1.8 fold enrichment (6-mer frequency, TF over GST control) | 1.69 fold enrichment (6-mer frequency, TF over GST control) | 1.66 fold enrichment (6-mer frequency, TF over GST control) | 1.95 fold enrichment (6-mer frequency, TF over GST control) | 1.67 fold enrichment (6-mer frequency, TF over GST control) | 1.74 fold enrichment (6-mer frequency, TF over GST control)
AGCTCC | 1.38 fold enrichment (6-mer frequency, TF over GST control) | 1.23 fold enrichment (6-mer frequency, TF over GST control) | 1.32 fold enrichment (6-mer frequency, TF over GST control) | 1.2 fold enrichment (6-mer frequency, TF over GST control) | 1.28 fold enrichment (6-mer frequency, TF over GST control) | 1.31 fold enrichment (6-mer frequency, TF over GST control) | 1.25 fold enrichment (6-mer frequency, TF over GST control) | 1.21 fold enrichment (6-mer frequency, TF over GST control) | 1.17 fold enrichment (6-mer frequency, TF over GST control)
